Pf apPOL block: Pf-apPOL DNA polymerase inhibition | inhibition, % at 10 µM | AID 1794808 | Recombinant Pf-apPOL, molecular beacon fluorescence, 1.5 h | 210,000 tested, 0.25% active
mHTT-CaM PPI inh: inhibitors of human mutant huntingtin-calmodulin interaction | P42858 | AlphaScreen His-mHTT/GST-CaM binding, luminescence | inhibition, % at 15 µM | 190,000 tested, 3.6% active | AID 1671202;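 also: 0% = both proteins with DMSO and 100% = one protein alone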
* marks the source's active call; other numbers are inactive results; i = inactive; · = no result shown; ! = not confirmed by another sample. Most compounds without a hit are left out; they make up all but 3.5% or so of the library. Rule as the data show it: active = inhibition above about 50%; inactive = the rest.

SMILES	Pf apPOL block	mHTT-CaM PPI inh
O=C(O)c1cc(N2C(=O)C3C4C=CC(C5CC45)C3C2=O)ccc1Cl (centres undefined)	63*	4
COc1cc2c(cc1OC)C(COc1ccc(F)cc1)N(C(=O)c1ccccc1OC)CC2 (centres undefined)	-4	81*
CCN1CCn2cc(C(=O)NCc3ccc(F)cc3Cl)nc2C1	-6	24
COc1cc(C(=O)Nc2nc3ccccc3n2C)cc(OC)c1OC	-10	57*
Cc1cccc(CNC(=O)c2nn(C)c3c2CN(C(=O)COc2ccc(F)cc2)CC3)c1	-3	63*
COCC(=O)N1CCN(Cc2c(-c3ccc(F)cc3)nc3sc(C)cn23)CC1	0	14
COc1ccc(OCC(=O)Nc2cccc(-c3nc4ncccc4o3)c2)cc1	5	3
COc1ccc(N=c2scc(-c3ccc(Br)cc3)n2CCO)cc1	5	59*
O=C1c2[nH]nc(-c3ccccc3)c2C(c2ccccc2)N1c1ccccc1 (centres undefined)	-9	37
COc1cc(OC)cc(C(=O)Nc2cc(-c3nc4ncccc4o3)ccc2Cl)c1	-6	-4
COc1cccc(C2C3=C(Nc4ncnn42)c2ccccc2OC3c2ccccc2Cl)c1 (centres undefined)	-8	58*
COc1cccc(-c2nnc3n2N=C(c2ccc(O)c(O)c2)CS3)c1	-3	52*
CC1CCCCC1NC(=O)Nc1cn(C)c2ccccc12 (centres undefined)	-1	-10
CC(C)(C)S(=O)(=O)C(C#N)=Cc1cc2ccccc2o1	-11	·
COc1cccc2c1OC(c1cccc(F)c1)N1N=C(c3ccco3)CC21 (centres undefined)	-17	32
CCOc1cc(C2CC(=O)Nc3n[nH]c(C)c32)ccc1O (centres undefined)	10	-9
O=C(C1CC1)N1CCc2nc(N3CCCCC3)nc(Oc3ccccc3)c2C1	-4	16
O=CN1CCn2c3c(c(=O)c4cc(C5CCCCC5)ccc42)CCC31 (centres undefined)	10	82*
Cn1cc2c3c(cccc31)CN(C(=O)c1cccc(Cl)c1)CC2	-8	73*
O=C(NCc1ccccn1)c1cccc(N2CCNC(c3ccccc3)C2)n1 (centres undefined)	-20	85*
CCOc1ccccc1NC(=O)C1CN(C(=O)c2ccncc2)CC12CCCCC2 (centres undefined)	0	33
O=C(/C=C/c1ccccc1)NC(C(Cl)(Cl)Cl)S(=O)(=O)c1ccccc1 (centres undefined)	-7	0
Cc1cc(C2(c3ccc(O)c(C)c3)C(=O)N(Cc3ccccc3)c3ccccc32)ccc1O	-8	95*
COc1ccc(OC)c(NC(=O)c2c(N)sc3c2CCCCC3)c1	-4	64*
Brc1ccc2ncnc(N3CCCC3)c2c1	-2	-2
SMILES	Pf apPOL block	mHTT-CaM PPI inh
O=C(Nc1nc(-c2ccccn2)cs1)c1ccc(S(=O)(=O)N2CCOCC2)cc1	-8	3
CC(C)c1noc(-c2cccnc2N2CCCN(Cc3cccc(Cl)c3)CC2)n1	-6	-9
CCC(C)NC(=O)c1csc(-c2ccncc2)n1 (centres undefined)	0	-5
O=C(Cc1csc(NC(=O)c2ccc[nH]c2=O)n1)NCc1cccs1	-5	64*
CCc1cccc(CC)c1NC(=O)c1cc2ccccc2o1	2	-5
COc1ccc([C@H]2C[C@H](n3cc(-c4ccc(F)cc4)nn3)[C@@H](O)CN2Cc2cccs2)cc1	-3	63*
Cn1c(=O)c2c(SCC(=O)Nc3ccccc3F)nc(-c3ccco3)nc2n(C)c1=O	-1	-7
Cc1nc(CSc2nnc3ccc(-c4cccc([N+](=O)[O-])c4)nn23)cs1	1	-15
CCC(C)NC(=O)N1CCC(c2nc(C(=O)N(C)C)c(C)o2)CC1 (centres undefined)	-2	-2
Fc1cccc(Cl)c1C1Nc2cccc3cccc(c23)N1	·	49
O=C(O)C1CSC(c2ccc([N+](=O)[O-])s2)N1 (centres undefined)	-2	56*
Cc1nn(-c2ccc(C(=O)NC3CCCCC3)cc2)c2c1C(=O)CCC2	0	0
O=C(Nc1ccc(NC(=O)C2CCCC2)cc1)C1CCCC1	-3	7
CCCCN1C(=O)C(C)(C(=O)Nc2ccccc2)Oc2cccnc21 (centres undefined)	-7	-20
COC[C@@H]1CCCN1c1ccc2c(c1)O[C@@H](COCc1ccccc1)CN([C@H](C)c1ccccc1)S2(=O)=O	-7	1
NS(=O)(=O)c1ccc(CCNC(=O)c2csc(-n3cccc3)n2)cc1	-8	-7
O=C(Nc1ccc2c(N3CCOCC3)ncnc2c1)c1cccc(Cl)c1	-11	88*
O=C(CC1CCN(C(=O)c2ccccc2Cl)CC1)NCCc1c[nH]c2ccccc12	-5	71*
Cn1nc(C(=O)NCc2ccc3c(c2)OCO3)c2c1CCN(C(=O)Cc1cccs1)C2	-5	54*
O=C(Nc1ccc(F)cc1)C1CCCN(c2nccnc2Sc2ccccc2)C1 (centres undefined)	-2	0
O=[N+]([O-])c1cc(C=Nc2ccc(Cl)cc2)ccc1Cl	2	19
CC(=O)N1CCN(C(=O)c2cc3cn(C(C)C)cc3s2)CC1	-1	13
COc1ccc(C2=NC3(CCCCC3)N(CC(=O)Nc3ccc(F)c(F)c3)C2=O)cc1	-6	98*
CCn1c(-c2ccccc2)csc1=Nc1ccc(S(=O)(=O)O)cc1	-3	17
CN1CCC(NC(=O)c2ccc3c(c2)N(S(=O)(=O)c2ccccc2)CC3)CC1	-1	-5
SMILES	Pf apPOL block	mHTT-CaM PPI inh
CCN(CC)CCNc1c([N+](=O)[O-])c(=O)oc2ccccc12	-1	-7
CC(=O)NC(Cc1cc([N+](=O)[O-])c(O)c([N+](=O)[O-])c1)C(=O)O (centres undefined)	41	·
Cc1ccc(-n2[nH]c(C)c(C=Nc3cccc(C(=O)O)c3)c2=O)cc1C	-2	9
Nc1ccc([N+](=O)[O-])cc1C(=O)NNC(=O)c1ccco1	68*	·
Cc1ccnc(NS(=O)(=O)c2ccc(C(C)(C)C)cc2)c1	-2	100*
COc1ccc(-c2nc3cccnc3n2C2CCN(C(=O)Nc3ccc(C)cc3)C2)cc1 (centres undefined)	8	7
CCOC(=O)c1ccc(-n2c(C)ccc2C)cc1	-6	·
N#C/C(=C\c1ccc(-c2ccccc2[N+](=O)[O-])o1)c1nn(CCO)c(N)c1C#N	-6	72*
O=C(Nc1cccc(-c2nc3ncccc3o2)c1)c1cccc(Cl)c1Cl	-8	20
O=c1oc2ccc(Cl)cc2nc1C=C(O)c1ccccc1	-8	5
CC(C)(C)c1ccc(S(=O)(=O)N=C2C=CC(=O)c3ccccc32)cc1	8	94*
Cn1c(=O)c2c(nc(Cl)n2Cc2ccc(F)cc2Cl)n(C)c1=O	-1	-1
CC(=O)Nc1cc(C(=O)N2CCN(C3CCCCC3)CC2)c2ccc(C)nc2c1	-49	24
O=C(Cn1nnc(-c2ccc(F)cc2)n1)Nc1ccc(I)cc1	-20	2
CC(C)C(=O)NCCc1csc(C2CCN(C(=O)c3ccccc3F)CC2)n1	-4	5
Cc1nc(-c2cccnc2)nc2c1CCC(=O)N2CCN1CCCC1	58*	23

Bioassay records from PubChem.
